Source: PubChem BioAssay (NCATS)
Values joined by “and” are separate entries in the source; they are usually repeats but may differ in a detail not shown here. Identical values can stand only once. A number with no mark means an inactive call. Records with an inconclusive call do not appear. Entries that show only a call come without a potency. Active and inactive are the calls of the source. Unless noted, the call rests on the fitted dose curve; in most records, active means well fitted curve in the direction sought with a large enough effect; inconclusive means small, poorly fitted or top-dose-only effect, or another doubt; inactive means no such curve, though single readings can be large; an effect the other way counts as inactive or inconclusive.

Experiments:
[1] = qHTS for differential inhibitors of proliferation of Plasmodium falciparum line W2 (AID 1883); conditions: Potency: Plasmodium falciparum W2 proliferation inhibition;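 further: parasites grown with compound for 72 h before lysis and staining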; further: potency means the concentration at half of the fitted maximal effect
[2] = qHTS Assay for Modulators of Human Peripheral Myelin Protein 22 (PMP22) Expression/Activity (AID 1967; active means well fitted curve in the direction sought with a large enough effect in the signal ratio; the % refers to the signal ratio)
Summary of the method: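 Mouse MSC80 Schwann cells carrying Pmp22 promoter–green click beetle luciferase plus EF-alpha–red luciferase control, dosed 24 h at 37 °C. Dual-filter luminescence, overlap-corrected; %Activity from green/red ratio normalised to untreated cells, concentration-response curves fitted.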

[3] = Validation screen for small molecules that induce DNA re-replication in SW480 colon adenocarcinoma cells (AID 504364)
Summary of the method: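 SW480 cells seeded at 250 per well were exposed to compound or DMSO for 48 hr at 37 C, 5% CO2, then stained with Hoechst for 40 min. DNA content per nucleus was imaged (405 nm ex, 500-530 nm em).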

[4] = qHTS profiling for inhibitors of Plasmodium falciparum proliferation (AID 504749); further: nearly all actives have a fitted effect of over 60% in size; conditions: P. falciparum in erythrocytes, SYBR Green DNA, 72 h, at 28.7 µM (top of the series)
Summary of the method: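 Readout was DNA-dye fluorescence from lysed cultures, ex 485/em 535 nm. Parasitized red cells had grown 72 h with compound; data scaled between 0.29 uM artemisinin and DMSO wells and corrected using vehicle-only plates.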

[5] = molecular target: Calcium and integrin-binding protein 1 (Homo sapiens) (UniProt Q99828); assay: Confirmatory qHTS for Identification of Calcium Integrin Binding Protein 1 (CIB1) Competitor (AID 1508617); further: nearly all actives have a fitted effect of over 65% in size; further: potency means the concentration at half of the fitted maximal effect
Calcium and integrin-binding protein 1 (Homo sapiens), sequence (Q99828 whole entry, looked up): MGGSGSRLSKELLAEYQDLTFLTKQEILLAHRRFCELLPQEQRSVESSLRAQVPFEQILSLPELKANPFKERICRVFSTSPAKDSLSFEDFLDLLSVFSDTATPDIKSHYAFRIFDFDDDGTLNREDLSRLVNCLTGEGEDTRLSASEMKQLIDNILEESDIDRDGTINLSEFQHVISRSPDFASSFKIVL
Summary of the method: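 Fluorescence polarization competition: CIB1-GST (1 uM final) in 5 mM HEPES pH 7.4, 125 mM NaCl, 5 mM CaCl2, 0.01% Tween20 preincubated 15 min RT with compound (up to 114 uM), then FITC-alphaIIb peptide (100 nM) added, 15 min RT.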

[6] = AP1 Signaling Pathway (AID 357; active means well fitted curve in either direction with a large enough effect, not every such curve was filed as active;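 further: ME-180 reporter cells stimulated with EGF at its EC50 level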); conditions: ME-180 AP-1-bla reporter, EGF-induced, beta-lactamase ratio, 5 h; at 7.69 µM (top of the series) unless noted
Summary of the method: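 In this screen, ME-180 cells in Opti-MEM with 0.5% dialyzed FBS received EC50 EGF and compound titrations for 5 h. AP-1 reporter beta-lactamase was detected via CCF4 ratio, giving AC50 for positive and negative modulators.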

[7] = molecular target: Cytochrome P450 1A2 (Homo sapiens) (UniProt P05177); assay: p450-cyp1a2 (AID 410; calls by dose curve; further: potency means the concentration at half of the fitted maximal effect)
Cytochrome P450 1A2 (Homo sapiens), sequence (P05177 whole entry, looked up): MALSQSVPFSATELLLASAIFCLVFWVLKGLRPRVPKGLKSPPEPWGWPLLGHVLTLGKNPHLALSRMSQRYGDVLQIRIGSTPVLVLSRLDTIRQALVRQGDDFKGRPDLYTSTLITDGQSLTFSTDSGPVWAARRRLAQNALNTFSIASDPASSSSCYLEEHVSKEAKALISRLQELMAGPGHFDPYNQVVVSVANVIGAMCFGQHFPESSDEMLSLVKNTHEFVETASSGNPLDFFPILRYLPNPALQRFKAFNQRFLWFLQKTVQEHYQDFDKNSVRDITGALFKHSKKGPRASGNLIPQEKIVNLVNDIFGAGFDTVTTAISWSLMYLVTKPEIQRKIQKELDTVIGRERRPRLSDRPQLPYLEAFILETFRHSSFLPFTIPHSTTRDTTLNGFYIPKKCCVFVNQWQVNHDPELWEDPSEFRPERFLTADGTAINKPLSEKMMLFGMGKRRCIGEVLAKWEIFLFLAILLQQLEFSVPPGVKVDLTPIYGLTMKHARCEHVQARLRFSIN
Summary of the method: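 Human CYP1A2 (20nM) demethylated Luciferin-ME at its Km (100uM) in 100mM KPO4. After 10 min compound preincubation, NADPH regeneration ran the reaction 60 min at room temperature. Luciferin was read by luminescence, normalized to 57 uM furafylline.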

[8] = NFAT Signaling Pathway (AID 444; active means well fitted curve in either direction with a large enough effect, not every such curve was filed as active;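 further: carbachol stimulus at about its EC50 of 1 µM final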); conditions: Jurkat NFAT-bla M1, carbachol, beta-lactamase ratio, 5 h; at 7.69 µM (top of the series) unless noted
Summary of the method: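 Jurkat cells with NFAT-driven β-lactamase reporter and co-expressed M1 receptor, stimulated with carbachol (final 1 uM, ~EC50), compound titration, 5 h at 37 °C. CCF4 loaded 1 h at RT; 460/530 nm ratio gave %activity and AC50.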

[9] = Stat Signaling Pathway (AID 446; active means well fitted curve in either direction with a large enough effect, not every such curve was filed as active;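 further: ME-180 cervical cancer cells given 40 pM IL-6 alongside compound; SIE-controlled beta-lactamase reporter measured as 460/530 nm FRET emission ratio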); conditions: ME-180 SIE beta-lactamase reporter, IL-6 stimulated, 5 h; at 7.69 µM (top of the series) unless noted
Summary of the method: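 ME-180 SIE-bla cells; overnight plating; cpd + IL-6 40 pM, 5 h, 37 C; LiveBLAzer 2.5 h RT; 460/530 nm emission ratio. Normalized to 300 pM IL-6 and 125 nM JAK inhibitor controls.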

[10] = molecular target: 3',5'-cyclic-AMP phosphodiesterase 4B (Homo sapiens) (UniProt Q07343); assay: qHTS Assay for Inhibitors of PDE-IV (AID 607; active means well fitted activation curve with a large enough effect in the main read-out, with a control signal flat, not every such curve was filed as active)
3',5'-cyclic-AMP phosphodiesterase 4B (Homo sapiens), sequence (Q07343 whole entry, looked up): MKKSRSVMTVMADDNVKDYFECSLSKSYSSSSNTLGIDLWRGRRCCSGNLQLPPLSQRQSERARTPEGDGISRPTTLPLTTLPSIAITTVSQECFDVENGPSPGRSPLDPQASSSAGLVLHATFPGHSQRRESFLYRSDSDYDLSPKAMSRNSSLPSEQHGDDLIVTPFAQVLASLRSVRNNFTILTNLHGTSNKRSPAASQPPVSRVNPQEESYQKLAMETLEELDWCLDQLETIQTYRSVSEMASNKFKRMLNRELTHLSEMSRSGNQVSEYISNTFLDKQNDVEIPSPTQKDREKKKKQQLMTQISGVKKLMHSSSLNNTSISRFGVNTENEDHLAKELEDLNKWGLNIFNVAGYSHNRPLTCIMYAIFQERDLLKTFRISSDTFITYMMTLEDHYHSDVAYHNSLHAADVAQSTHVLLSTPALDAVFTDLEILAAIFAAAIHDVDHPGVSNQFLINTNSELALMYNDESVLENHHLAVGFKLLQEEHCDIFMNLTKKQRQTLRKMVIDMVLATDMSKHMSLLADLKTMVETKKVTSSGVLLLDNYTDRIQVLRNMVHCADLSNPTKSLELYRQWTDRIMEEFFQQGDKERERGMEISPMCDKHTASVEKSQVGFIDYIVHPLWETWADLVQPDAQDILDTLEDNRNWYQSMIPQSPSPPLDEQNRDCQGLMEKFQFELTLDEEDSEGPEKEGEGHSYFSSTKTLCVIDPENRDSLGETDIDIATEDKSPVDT
Summary of the method: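 ACTOne HEK293 cells carry a modified cAMP-gated CNG channel and express endogenous PDE4; plated 1000 cells/well, compounds up to 22.9 uM final. Membrane-potential dye fluorescence (ex 535/em 590) was read; parental cells received 10 uM forskolin + 100 uM RO 20-1724.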

[11] = molecular target: Guanine nucleotide-binding protein G(i) subunit alpha-1 (Homo sapiens) (UniProt P63096); assay: qHTS Assay for Inhibitors of RGS12 GoLoco Motif Activity (Green Fluorophore) (AID 879);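 further: negative values mean loss of peptide binding seen as reduced polarization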
Guanine nucleotide-binding protein G(i) subunit alpha-1 (Homo sapiens), sequence (P63096 whole entry, looked up): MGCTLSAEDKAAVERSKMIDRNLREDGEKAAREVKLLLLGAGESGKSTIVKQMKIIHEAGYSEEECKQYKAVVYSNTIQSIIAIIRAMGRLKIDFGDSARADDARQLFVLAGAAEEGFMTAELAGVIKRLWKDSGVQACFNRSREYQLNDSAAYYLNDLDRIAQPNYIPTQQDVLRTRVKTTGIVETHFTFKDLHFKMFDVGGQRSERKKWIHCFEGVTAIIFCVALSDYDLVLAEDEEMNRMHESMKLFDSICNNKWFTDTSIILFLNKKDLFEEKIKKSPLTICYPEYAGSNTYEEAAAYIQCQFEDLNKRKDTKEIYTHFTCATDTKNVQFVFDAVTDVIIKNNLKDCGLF
Summary of the method: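 Fluorescence polarization assay: 50 nM Gαi1 with 10 nM FITC-labeled RGS12 GoLoco peptide in 10 mM Tris pH 7.5, 150 mM NaCl, 0.1 mM GDP, 0.05% NP40, 10 min at room temperature with compound.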

[12] = molecular target: Muscarinic acetylcholine receptor M1 (Rattus norvegicus) (UniProt P08482); assay: qHTS Assay for Antagonists of Acetylcholine Muscarinic M1 Receptor: Measurement of IP-One Response (AID 944); further: potency means the concentration at half of the fitted maximal effect; nearly all actives have a fitted effect of over 75% in size
Muscarinic acetylcholine receptor M1 (Rattus norvegicus), sequence (P08482 whole entry, looked up): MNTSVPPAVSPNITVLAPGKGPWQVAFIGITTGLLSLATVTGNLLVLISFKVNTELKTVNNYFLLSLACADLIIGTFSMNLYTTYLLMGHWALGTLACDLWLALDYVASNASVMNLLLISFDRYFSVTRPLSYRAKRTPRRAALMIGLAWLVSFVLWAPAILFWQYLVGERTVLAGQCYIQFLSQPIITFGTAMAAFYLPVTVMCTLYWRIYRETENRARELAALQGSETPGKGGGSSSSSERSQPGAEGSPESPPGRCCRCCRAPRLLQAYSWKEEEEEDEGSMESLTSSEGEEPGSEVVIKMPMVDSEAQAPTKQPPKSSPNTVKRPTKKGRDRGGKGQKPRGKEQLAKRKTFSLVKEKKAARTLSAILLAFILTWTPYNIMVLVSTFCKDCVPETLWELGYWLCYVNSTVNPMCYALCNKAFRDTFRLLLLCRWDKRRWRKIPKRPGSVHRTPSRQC
Summary of the method: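 CHO cells expressing rat M1 receptor, recovered overnight, were pre-incubated 10 min with compound, then stimulated 30 min with carbachol at EC80 (200 nM) in LiCl-containing buffer, pH 7.4. IP1 accumulation was read by HTRF (620/665 nm).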

[13] = molecular target: Pyruvate kinase (Leishmania mexicana) (UniProt Q27686); assay: qHTS Validation Assay for Inhibitors of Leishmania Mexicana Pyruvate Kinase (AID 945)
Pyruvate kinase (Leishmania mexicana), sequence (Q27686 2-499 E452W): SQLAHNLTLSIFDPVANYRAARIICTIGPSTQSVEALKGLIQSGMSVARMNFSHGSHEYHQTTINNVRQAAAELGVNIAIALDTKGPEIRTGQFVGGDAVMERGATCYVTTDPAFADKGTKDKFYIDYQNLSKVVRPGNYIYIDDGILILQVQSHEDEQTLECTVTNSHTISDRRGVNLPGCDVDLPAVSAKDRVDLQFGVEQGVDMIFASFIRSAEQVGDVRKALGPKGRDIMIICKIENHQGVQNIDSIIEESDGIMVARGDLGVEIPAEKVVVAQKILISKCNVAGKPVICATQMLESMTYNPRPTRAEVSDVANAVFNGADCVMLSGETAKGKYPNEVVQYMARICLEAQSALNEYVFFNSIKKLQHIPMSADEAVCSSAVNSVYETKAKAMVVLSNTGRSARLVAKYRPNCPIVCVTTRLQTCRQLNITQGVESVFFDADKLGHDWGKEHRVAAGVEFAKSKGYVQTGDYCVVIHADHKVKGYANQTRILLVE
Summary of the method: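 Luminescent ATP detection (PKLight) after a 1 h room-temperature reaction of 0.2 nM LmPYK E451W mutant with 0.5 mM PEP and 0.1 mM ADP at pH 7.2. Activity is normalized to DMSO-only control wells.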

[14] = molecular target: Pyruvate kinase PKM (Homo sapiens) (UniProt P14618); assay: qHTS Assay for Activators of Human Muscle Pyruvate Kinase (AID 954; active means well fitted curve in the direction sought with a large enough effect, not every such curve was filed as active)
Pyruvate kinase PKM (Homo sapiens), sequence (P14618 whole entry, looked up): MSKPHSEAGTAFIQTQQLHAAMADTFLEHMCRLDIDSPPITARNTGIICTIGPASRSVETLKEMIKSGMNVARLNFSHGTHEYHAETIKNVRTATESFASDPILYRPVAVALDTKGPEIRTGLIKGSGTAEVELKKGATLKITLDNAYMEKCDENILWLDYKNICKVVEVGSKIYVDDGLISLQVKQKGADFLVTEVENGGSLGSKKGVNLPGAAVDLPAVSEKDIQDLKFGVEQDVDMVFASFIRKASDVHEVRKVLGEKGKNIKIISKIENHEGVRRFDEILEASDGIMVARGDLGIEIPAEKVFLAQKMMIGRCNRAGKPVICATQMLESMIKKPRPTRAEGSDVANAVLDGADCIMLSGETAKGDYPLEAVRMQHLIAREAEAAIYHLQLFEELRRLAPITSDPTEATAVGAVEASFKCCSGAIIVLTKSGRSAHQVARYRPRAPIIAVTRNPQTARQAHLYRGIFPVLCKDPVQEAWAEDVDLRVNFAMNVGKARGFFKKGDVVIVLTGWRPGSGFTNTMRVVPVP
Summary of the method: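 Luminescence from a luciferase ATP-detection/stop reagent reported PKM2 activity. Reactions contained 0.1 nM purified human enzyme, 0.5 mM PEP, 0.1 mM ADP and 7 mM MgCl2 at pH 7.2, run 1 h at RT.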

[15] = molecular target: Alpha-galactosidase A (Homo sapiens) (UniProt P06280); assay: Counterscreen for Glucocerebrosidase Inhibitors: qHTS Assay for Human alpha-Galactosidase at pH 4.5 (AID 992)
Alpha-galactosidase A (Homo sapiens), sequence (P06280 whole entry, looked up): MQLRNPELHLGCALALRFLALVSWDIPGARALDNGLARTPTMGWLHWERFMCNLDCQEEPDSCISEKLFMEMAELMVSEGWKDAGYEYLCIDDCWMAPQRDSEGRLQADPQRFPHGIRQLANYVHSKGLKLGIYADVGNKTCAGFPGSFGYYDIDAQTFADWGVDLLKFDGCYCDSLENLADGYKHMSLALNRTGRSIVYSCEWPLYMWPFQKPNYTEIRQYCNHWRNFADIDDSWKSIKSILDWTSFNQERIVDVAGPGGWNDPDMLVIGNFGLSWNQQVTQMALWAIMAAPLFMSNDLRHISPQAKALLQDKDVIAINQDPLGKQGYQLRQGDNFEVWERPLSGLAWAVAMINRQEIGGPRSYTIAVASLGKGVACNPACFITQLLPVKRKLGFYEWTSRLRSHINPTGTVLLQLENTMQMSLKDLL
Summary of the method: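 Enzyme at 2 nM final was combined with compound (0.7 nM to 77 uM) and 80 uM 4-methylumbelliferyl alpha-D-galactopyranoside in 50 mM citric acid, 0.005% Tween-20, pH 4.5. After 20 min at room temperature, fluorescence was read (Ex 365/Em 440 nm); AC50 came from Hill fits.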

[16] = molecular target: alpha-glucosidase (Oryza sativa, rice) (UniProt Q653V4); assay: Counterscreen for Glucocerebrosidase Inhibitors: qHTS Assay for Rice alpha-Glucosidase at pH 5.0 (AID 997)
Summary of the method: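 Rice alpha-glucosidase (4 nM final) with 400 uM 4-methylumbelliferyl-alpha-D-glucopyranoside in citrate buffer pH 5.0, 20 min at room temperature, stopped at pH 10; fluorescence 365/440 nm, compounds 0.7 nM–77 uM, AC50 from Hill fits.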

[17] = qHTS for differential inhibitors of proliferation of Plasmodium falciparum line 7G8 (AID 1815);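 further: parasite growth measured after three days of incubation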; further: potency means the concentration at half of the fitted maximal effect
[18] = qHTS for differential inhibitors of proliferation of Plasmodium falciparum line GB4 (AID 1816); conditions: Potency: Plasmodium falciparum GB4 proliferation inhibition;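 further: parasite growth measured after 72 h incubation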; further: potency means the concentration at half of the fitted maximal effect

## COc1cc2c(cc1OC)C(c1ccccc1)CN(C)CC2 (stereo unspecified)
[1]
  Potency: 7.94 µM (active)
[2]
  outcome: inactive
[3]
  outcome: inactive
[4]; parasite line A
  activity, negative = inhibition: -10.7%
[4]; parasite line B
  activity, negative = inhibition: -13.2%

## O=C(NCCCN1CCNCC1)c1cccc(-c2cc(O)c3ncccc3c2)c1
[5]
  Potency: inactive

## C[C@H]1CC2[C@@H]3CCC4=CC(=O)C=C[C@]4(C)[C@@]3(Cl)[C@@H](O)C[C@]2(C)[C@@]1(O)C(=O)CO (stereo partly specified)
[2]
  outcome: inactive

## NCCCCNS(=O)(=O)c1cccc2c(Cl)cccc12
[6]
  activity change, negative = inhibition: -2.83% [at 38 µM]
[7]
  Potency: 15.8 µM (active)
[8]
  activity change, negative = inhibition: -12.9% [at 38 µM]
[9]
  activity, negative = inhibition: 3.48% [at 38 µM]
[10]
  Potency: inactive
[11]
  outcome: inactive
[12]
  Potency: 17.8 µM (active)
[13]
  Potency: inactive
[14]
  outcome: inactive
[15]
  outcome: inactive
[16]
  outcome: inactive
[17]
  Potency: 8.91 µM (active)
[18]
  Potency: 10 µM (active)
[1]
  Potency: 11.2 µM (active)

## CNC(=O)[C@H]1O[C@@H](n2cnc3c(NCc4ccc(N)cc4)ncnc32)[C@H](O)[C@H]1O
[18]
  Potency: inactive

## Oc1cccc2cc(N3CCCC3)cnc12
[5]
  Potency: inactive

## Nc1ncnc2c1nc(Sc1ccc(Cl)cc1)n2[C@H]1O[C@@H]2COP(=O)(O)O[C@H]2[C@@H]1O
[18]
  Potency: 7.94 µM (active)
[1]
  Potency: 10 µM (active)

## NC(=S)NCCCC(N)C(=O)O (stereo unspecified)
[17]
  Potency: inactive
[1]
  Potency: inactive

## COc1ccccc1Nc1cc2ccccc2c(=O)[nH]1
[5]
  Potency: 39.8 µM (active)

## C[C@H](Cc1ccccc1)Nc1ncnc2c1ncn2[C@@H]1O[C@H](CO)[C@H](O)[C@H]1O
[17]
  Potency: inactive
[18]
  Potency: inactive
[3]
  outcome: inactive

## Cc1cc(NS(=O)(=O)c2ccc(NC(=O)Cc3ccc(F)c(Cl)c3)cc2)no1
[5]
  Potency: inactive

## CC(C)(C)[C@]1(O)CCN2CC3c4ccccc4CCc4cccc(c43)[C@@H]2C1 (stereo partly specified)
[17]
  Potency: 5.62 µM (active) and 5.01 µM (active)
[18]
  Potency: 6.31 µM (active) and 5.01 µM (active)
[1]
  Potency: 2.82 µM (active) and 2.24 µM (active)

## CC(=O)NCCc1ccc(O)c(O)c1
[6]
  activity change, negative = inhibition: -4.94% [at 38 µM]
[7]
  Potency: inactive
[8]
  activity change, negative = inhibition: 11.3% [at 38 µM]
[9]
  activity, negative = inhibition: 5.1% [at 38 µM]
[10]
  Potency: inactive
[11]
  outcome: inactive
[13]
  Potency: inactive
[14]
  outcome: inactive
[15]
  outcome: inactive
[16]
  outcome: inactive
[2]
  outcome: inactive

## OC[C@H]1O[C@@H](n2cnc3c(NC4CCCC4)ncnc32)[C@H](O)[C@H]1O
[18]
  Potency: inactive
[3]
  outcome: inactive

## CN1C2CCC1CC(NC(=O)c1nn(C)c3ccccc13)C2 (stereo unspecified)
[18]
  Potency: inactive
[2]
  outcome: inactive
[3]
  outcome: inactive
